Experimental findings from PubChem BioAssay are described below.

For the assay, the target named is Torsin-1A (Homo sapiens) (UniProt O14656). As to the kind of experiment: small-molecule binders of mutant TOR1A in lysate, primary screen, cell lysate, small-molecule microarray, COS7 lysate, 635/667 nm fluorescence (AID 1150).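 Also: score pools 667 nm emission and signal to noise measuring lysate protein binding.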 To be noted: COS7 hTOR1A mutant lysate, 635 nm fluorescence, higher = more signal.
Sequence of Torsin-1A (Homo sapiens) (O14656 whole entry, looked up): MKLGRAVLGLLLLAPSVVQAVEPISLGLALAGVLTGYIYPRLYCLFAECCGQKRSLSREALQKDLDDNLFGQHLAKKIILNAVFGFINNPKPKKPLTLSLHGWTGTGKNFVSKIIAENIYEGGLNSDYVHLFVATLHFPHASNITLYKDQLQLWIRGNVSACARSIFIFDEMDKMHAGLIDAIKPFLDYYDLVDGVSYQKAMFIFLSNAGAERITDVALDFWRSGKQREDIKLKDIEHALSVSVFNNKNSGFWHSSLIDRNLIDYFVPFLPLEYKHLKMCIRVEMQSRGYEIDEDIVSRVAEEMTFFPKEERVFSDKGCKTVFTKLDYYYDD
Take `C=C(C(=O)CC[C@@H](OC(=O)c1cccnc1)c1ccc(CO)o1)C(C)C`: the composite z-score is 0.584.

As for `O=C1O[C@H](c2ccccc2)[C@H](c2ccccc2)N2[C@H]1[C@@H](C(=O)Nc1nc3ccccc3s1)[C@]1(C(=O)Nc3ccc(C#CC4=CCCCC4)cc31)[C@H]2c1ccc(OCCO)cc1`, the composite z-score was found to be 0.407.

On to `COCCOC(=O)N1C(=O)[C@@]2(c3cc(C#Cc4ccc(OC)cc4)ccc31)[C@H](C(N)=O)[C@H]1C(=O)O[C@H](c3ccccc3)[C@H](c3ccccc3)N1[C@@H]2c1ccc(O)cc1`, for which the composite z-score is -1.29.

`CN1C(=O)C2C(C1=O)C1C=C(c3ccc(CO)cc3)C2C(C2CC2)N1Cc1sc2ccccc2c1Cl` (stereo unspecified) showed a composite z-score of 1.57.

Regarding `CC1CC/C=C\[C@H]2OC34C=CCN(Cn5nnc6ccccc65)C(=O)[C@H]3N(CCCO)C(=O)[C@@H]4C2C(=O)O1` (stereo partly specified), the composite z-score was -1.33.

`O=P(NCC1(CC2(c3ccccc3)CO2)CC1)(c1ccccc1)c1ccccc1` (stereo unspecified) came in with a composite z-score of -0.754.

`CCOC(=O)C1=CC[C@@H](c2ccccc2)N(S(=O)(=O)c2ccc(C)cc2)[C@H]1c1ccc(C#N)cc1` showed a composite z-score of 0.389.

Take `COc1cc(NN2C(C(O)c3ccccc3)C=CC3C(=O)N(c4ccccc4)C(=O)C32)cc(OC)c1OC` (stereo unspecified): the composite z-score is 0.989.

For the compound `Cn1c2c(c3ccccc31)C(=O)C1NC2C=CC1(C)C(=O)OCc1ccccc1` (stereo unspecified), the composite z-score was determined as 0.285.

In the case of `Cc1ccc(S[C@]2(C(=O)NCCN3CCOCC3)CC(=O)N(C3CCCCC3)[C@@H]2c2ccc(CO)cc2)cc1`, the composite z-score is 0.783.

`COCCOC(=O)N1C(=O)[C@@]2(c3cc(C#CC4=CCCCC4)ccc31)[C@H](c1ccc(OCCO)cc1)N1[C@H](c3ccccc3)[C@H](c3ccccc3)OC(=O)[C@H]1[C@@H]2C(=O)Nc1nc2ccccc2s1` showed a composite z-score of 0.394.
